# Compound activity from PubChem.
# A selection: hits, their analogues and other compounds. The true share with any hit is near 17%.
# TGFb inhibitor: qHTS for Inhibitors of TGF-b. HepG2 CAGA-GFP TGF-b/SMAD3 reporter, GFP fluorescence, 18 h; TGF-beta stimulated, 500 pg/mL final. Potency, µM (doses to about 46.1 µM), for the others: at the top dose activity, negative = inhibition, hits mostly inhibitors. 1.2% of 410,000 active. AID 588855, 2011; note: % is set by controls: 0 for no effect and ±100 for the full control effect; nearly all actives have a fitted effect of over 65% in size
#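 HEPG2 CAGA-GFP reporter cells (1000/well, DMEM with 1% FBS) received compounds, then recombinant TGF-beta at 500 pg/mL final for 18 hours at 37 degrees C. Per-cell GFP summed per well was normalised to unstimulated and stimulated DMSO controls before curve fitting.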
# DT40 TDP1 CPT: qHTS for Inhibitors of human tyrosyl-DNA phosphodiesterase 1 (TDP1): qHTS in cells in presence of CPT | chicken DT40 Tdp1-/-;hTDP1 cells + 20 nM CPT, ATP luminescence, 48 h | Potency, µM (highest dose often 46.2 µM), for inactives: top-dose activity change, negative = growth inhibition, hits mostly inhibitors | 12% of 420,000 active | AID 686979, 2013; note: % is set by controls: 0 for no effect and ±100 for the full control effect; nearly all actives have a fitted effect of over 55% in size
#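 Cell growth measured by CellTiter-Glo luminescence after a minimum 48 h, 37 C compound exposure with 20 nM CPT in Tdp1-knockout DT40 cells stably expressing hTDP1, seeded 400/well; qHTS titration format.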
# DT40 TDP1 no CPT: qHTS for Inhibitors of human tyrosyl-DNA phosphodiesterase 1 (TDP1): qHTS in cells in absence of CPT; DT40 Tdp1-/- hTDP1 cells, no CPT, ATP luminescence, 48 h; Potency, µM (doses to about 46.2 µM), for the others: top-dose activity change, negative = growth inhibition, usual class: inhibitors; 15% of 420,000 active; AID 686978, 2013; note: % is set by controls: 0 for no effect and ±100 for the full control effect; nearly all actives have a fitted effect of over 55% in size
#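 DT40 Tdp1-/-;hTDP1 cells, no CPT (DMSO vehicle only), 400 cells/well; compounds pin-transferred; ≥48 hr, 37 °C; CellTiter-Glo 30 min RT dark, luminescence read.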
# S2 tox: Viability Counterscreen for Primary qHTS for Inhibitors of ATXN expression | Potency, µM (highest dose often 56.7 µM), most hits filed as cytotoxic | AID 651635, 2014 | S2 cells (HEK-293 line with an ATXN2-luciferase reporter) viability, CellTiter-Fluor protease fluorescence, 24 h | 0.49% of 400,000 active; note: nearly all actives have a fitted effect of over 40% in size
# HepG2 viability: qHTS for Inhibitors of TGF-b: Cytotox Counterscreen | HepG2 CAGA-GFP viability, ATP luminescence, 18 h | Potency, µM (top dose mostly 46.1 µM), inactives show top-dose activity change, negative = cytotoxicity, hits mostly cytotoxic | 0.76% of 410,000 active | AID 588856, 2011
#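 CellTiter-Glo luminescence gave cytotoxicity after 18 hours at 37 degrees C. The cells were HepG2 CAGA-GFP in 1% FBS DMEM, stimulated with 500 pg/mL TGF-beta after compound addition. %Activity was normalised to no-cell wells (complete cell-killing) and DMSO (no toxicity), and curves were fitted and classified.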
# ATXN2 expr inh: Primary qHTS for Inhibitors of ATXN expression | HEK-293 ATXN2-luciferase reporter, luminescence, 24 h | Potency, µM (series often up to 57 µM), without a hit: at the top dose activity change, negative = inhibition, hits mostly inhibitors | 0.72% of 360,000 active | AID 1745845, 2022; note: % is set by controls: 0 for no effect and ±100 for the full control effect; nearly all actives have a fitted effect of over 55% in size
#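 qHTS (up to 57 uM final) was run with 24 h compound exposure of reporter cells at 37 °C. Each well was multiplexed: SteadyGlo luminescence measured ATXN2-luciferase expression after a fluorogenic Gly-Phe-AFC viability readout (25 uM final).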
# * hit, by the source's call; i = inactive; ? = inconclusive; / = no result given; ! = not active in a repeat. Calls come from the whole dose curve; as a rule, active = well fitted curve in the direction sought with a large enough effect; inconclusive = small, poorly fitted or top-dose-only effect, or another doubt; inactive = no such curve, though single readings can be large; an effect the other way counts as inactive or inconclusive. Potency is the fitted concentration of half-maximal effect.
SMILES,TGFb inhibitor,DT40 TDP1 CPT,DT40 TDP1 no CPT,S2 tox,HepG2 viability,ATXN2 expr inh
O=C(Nc1cc(S(=O)(=O)N2CCOCC2)ccc1N1CCCCC1)c1ccccc1,-12.5%,?,20.6µM*,i,-4.7%,-3.3%
CC1CN(C(=O)CCC(=O)N2CCCCC2)c2cc(Cl)ccc2O1 (centres undefined),-3.6%,-19.8%,15.7%,i,-10.1%,-0.1%
CCN(CC)c1ccc(-c2nn3c(-c4n[nH]c5c4CCC5)nnc3s2)cc1,?,0.92µM*,0.651µM*,i,-66.8%,4.2%
COc1ccc(-c2c3c(=O)n(C)c(=O)n(C)c3cn2C2CCCCC2)cc1,-12.7%,?,?,?,-1.5%,-6.9%
O=C(NCCc1csc(-c2ccc(Cl)cc2)n1)c1ccco1,-17.6%,?,14.6µM*,i,-13.8%,14.1µM*!
O=C(CCS(=O)(=O)c1ccccc1)Nc1nc2c(s1)COc1ccccc1-2,?,4.11µM*,4.61µM*,/,-112.7%,?
Cc1nn(C)c(C)c1CN(C)C(=O)c1nn2c(c1Br)NC(c1cccs1)CC2C(F)(F)F (centres undefined),2.9%,?,?,i,12.5%,1.7%
O=C(/C=C/c1ccc([N+](=O)[O-])s1)N1CCCCC1,12.6µM*,?,11.6µM*,?,11.2µM*,?
CC1(C(=O)Nc2cccc3cccnc23)CCN1Cc1ccccc1OC(F)F (centres undefined),?,?,14.6µM*,?,-39.4%,?
Cc1ccc(OCCN2CCC2(C)C(=O)Nc2ccc3c(c2)OCCO3)cc1 (centres undefined),?,-97.8%,18.4µM*,?,-34.8%,-8.0%
CCOC(=O)c1cc(-c2ccccc2)n(CCC(=O)NCCc2ccccc2)c1C,0.0%,20.6µM*,16.4µM*,/,-19.4%,/
Cc1cc(C)cc(NC(=O)c2c(C)oc3nc(C)nc(N4CCCC4)c23)c1,-9.0%,?,-19.3%,/,2.4%,/
CC(C)C(=O)Nc1cccc2nsnc12,?,?,?,i,-37.1%,-1.3%
O=S1(=O)N=C(Oc2cccc3ccccc23)c2ccccc21,-26.6%,-7.6%,-15.5%,i,3.4%,-5.1%
CCOC(=O)c1cc(-c2ccccc2)n(CCC(=O)Nc2ccc(C(F)(F)F)cc2)c1C,?,7.31µM*,7.31µM*,/,-65.1%,/
O=C(NCCc1ccccc1)[C@@H]1CC=C[C@@H]2CCN(C3CCCCC3)C(=O)[C@@H]21,-28.3%,20µM*!,?,i,2.2%,-2.6%
CCCCN1C(=O)C(CC(=O)NC2CCCCC2)CC(C(=O)N(C)C)=C1C (centres undefined),-4.6%,11.2%,-1.7%,i,1.4%,-6.5%
O=C(Cc1cccc(NC(=O)C2CCCN(C(=O)c3ccccc3)C2)c1)Nc1cccc(C(=O)N2CCCCC2)c1 (centres undefined),-3.3%,-11.9%,-2.1%,i,0.7%,6.9%
Cc1ccccc1CNC(=O)CCC(=O)N1CC2CCCN2c2ccccc21 (centres undefined),?,18.4µM*,23.1µM*,i,-20.7%,-1.5%
O=C(NCCCc1ccccc1)c1cc(COc2ccc(F)cc2Cl)on1,-17.4%,20.6µM*,?,i,-11.3%,-15.3%
CCc1cccc(C)c1NC(=O)COC(=O)CCn1c(C)csc1=O,-4.6%,7.1%,5.9%,i,-23.1%,/
COc1ccccc1Nc1ncc(C(=O)Nc2ccc(OC)c(OC)c2)c2ccccc12,-11.9%,18.4µM*,16.4µM*!,i,-15.0%,-5.4%
CCC(=O)N(CCC(Cc1ccccc1)c1ccco1)Cc1ccco1 (centres undefined),-24.1%,18.4µM*,14.6µM*,i,19.7%,-31.1%
Cc1sc2nc3ccc(NCc4ccco4)nn3c(=O)c2c1C,2.5%,?,20.6µM*,/,6.6%,129.5%
CC(=O)NC(Cc1c(F)c(F)c(F)c(F)c1F)C(=O)NCC(N)C(=O)c1ccccc1 (centres undefined),/,?,20µM*,/,/,/
SMILES,TGFb inhibitor,DT40 TDP1 CPT,DT40 TDP1 no CPT,S2 tox,HepG2 viability,ATXN2 expr inh
O=C(NCc1ccccc1)c1ccc(CSc2nc3cccnc3n2Cc2cccc(F)c2)cc1,-26.0%,13µM*,10.3µM*,i,-25.1%,-5.4%
CCN(CC)S(=O)(=O)c1cc(NC(=O)[C@@H](NC(N)=O)C(C)C)ccc1C,4.1%,-3.1%,-16.5%,i,3.8%,-15.7%
CCOc1cc(NC(=O)c2ccccn2)c(OCC)cc1NC(=O)c1ccc(Cl)cc1,5.4%,1.46µM*,1.16µM*,?,7.4%,/
Nc1c(C(=O)NCc2ccco2)c2nc3ccccc3nc2n1CCc1ccc(F)cc1,15.8µM*,20.6µM*,18.4µM*,/,-102.8%,-34.3%
Cc1cc(C)c2c(=O)cc(CSc3nnc(-c4ccccc4)n3C)[nH]c2c1,-37.2%,-20.9%,-26.7%,?,-1.9%,-23.1%
Cc1cc2c(N=O)c(NO)ccc2[nH]1,?,7.31µM*,6.51µM*,?,-24.6%,?
CCOc1ccccc1NC(=O)c1nc(SC(C)C)ncc1Cl,-11.5%,?,18.4µM*,i,-11.4%,-2.0%
CCOc1cc(/C=C2\SC(=N)N(c3nonc3N)C2=O)ccc1OCC(N)=O,13.1%,?,?,i,-1.3%,-6.3%
CCOc1ccc(C2=CSC3=NCCN23)cc1Cl,-5.9%,?,?,i,20.9%,2.2%
O=C(N/N=C/c1ccc(Cl)c([N+](=O)[O-])c1)C1CC1,-16.2%,-23.8%,-2.3%,i,-21.0%,4.1%
O=C1OC[C@H](Cc2ccc3c(c2)OCO3)/C1=C\c1ccc2c(c1)OCO2,2.6%,5.8µM*,8.2µM*,?,-25.0%,?
COc1cc(-c2ccc(N3C(c4ccsc4)=Cc4ccc(F)cc4C3c3c[nH]c4ccc(C#N)cc34)cc2)cc(OC)c1OC (centres undefined),/,?,?,i,/,12.3%
COc1ccc(N2CC(C(=O)N3CCN(S(=O)(=O)c4ccc(F)c(F)c4)CC3)CC2=O)c(OC)c1 (centres undefined),?,-7.5%,1.1%,?,0.2%,6.2%
COc1ccc(-c2cc(=O)n3[nH]cnc3n2)cc1,1.4%,0.0%,-3.6%,i,-22.8%,10.8%
COc1ccc(-n2nnnc2C2CCN(S(=O)(=O)c3cc(Cl)ccc3OC)CC2)cc1,?,13µM*,18.4µM*,/,-20.1%,/
COc1cc(Cn2c3ccc(NC(=O)NCc4ccc(F)cc4)cc3c(=O)n2C)ccc1F,?,5.8µM*,5.17µM*,i,4.6%,-17.4%
COc1ccc(C2=NN(C(=O)CN3CCCCC3)C(c3ccc(OC)cc3)C2)cc1 (centres undefined),-6.0%,16.4µM*,?,i,-26.1%,1.3%
Cc1ccccc1Cn1c(=O)c2c(nc3n2CCCN3Cc2ccccc2)n(C)c1=O,0.8%,20.6µM*,?,i,-4.3%,-7.7%
